Bioassay records from PubChem BioAssay.
aSyn UTR act – Activators via SNCA 5'UTR binding, MLPCN. actives 7.1% (n = 300,000). alpha-synuclein 5'UTR reporter, activators screen. activity score, % (tested at 7.5 µM), hits read low; in the data active = activity score below about -60%
Numbers stand for hits; - = inactive. These entries were drawn from the full list.

SMILES | aSyn UTR act
Cc1ccc(O)c(/C=N/NC(=O)c2[nH]ncc2Br)c1 | -113
N#Cc1c(NC(=O)CSc2ncn[nH]2)sc2c1CCCC2 | -
CC(=O)Nc1ccc(/C=C/c2ccc3cccc([N+](=O)[O-])c3n2)cc1 | -112
O=C(NCCc1ccccc1F)C(=O)Nc1nccs1 | -122
Cc1ccc(NC(=O)C2CC3CCC2C3)c(Br)c1 (stereo not drawn) | -110
CC(=O)N1N=C(c2ccc(C)cc2)OC1c1cccnc1 (stereo not drawn) | -75
CC(=O)c1cccc(NC(=S)NC(=O)c2cccc(Cl)c2)c1 | -160
O=C(Nc1ccc(NC(=O)c2cc3ccccc3o2)cc1)c1ccco1 | -95
Cc1nn(-c2ccccc2)c(C)c1/C=N/NC(=O)CSc1nnc(SCc2ccccc2Cl)s1 | -71
Cn1c(CCNC(=O)c2ccco2)nc2cc(NC(=O)c3ccco3)ccc21 | -144
c1ccc2cc(OCc3nc4ccccc4[nH]3)ccc2c1 | -167
C/C(=N\NC(=O)c1cccs1)c1ccc2ccccc2c1 | -92
O=C(NC1CCCCCC1)c1cc2ccccc2oc1=O | -139
CN(C(=O)c1ccc(S(=O)(=O)c2cccc(Cl)c2)c([N+](=O)[O-])c1)C1CCCCC1 | -86
CCn1c(/C=C\c2ccccc2C)nc2ccccc2c1=O | -63
Cc1ccn(-c2ccc(NC(=O)c3cccs3)cc2)n1 | -63
Cc1nc(NC(=O)c2csc3ccccc23)sc1C | -141
O=C(N/N=C/c1ccccn1)NC12CC3CC(CC(C3)C1)C2 | -105
O=C(Cc1ccccc1)NNC(=S)NC(=O)c1cccs1 | -
CCc1ccccc1NC(=O)c1ccc(-c2csc(C)n2)cc1 | -143
O=C(NCCc1ccccc1)c1cnc2sccn2c1=O | -90
c1cncc(-c2nc(-c3ccc4c(c3)OCCO4)cs2)c1 | -94
Cc1ccccc1OCC(=O)OCC(=O)c1ccc(OCc2ccccc2)cc1 | -112
Cc1c(C(=O)Nc2ccccn2)sc2nc3n(c(=O)c12)CCC3 | -86.4
CC1CCCN(C(=O)c2ccc(-c3ccccc3Cl)o2)C1 (stereo not drawn) | -135.9
SMILES | aSyn UTR act
O=C(/C=C/c1ccc(-c2cccc([N+](=O)[O-])c2)o1)N1CCOCC1 | -110
NNc1nc2c(-c3ccc(F)cc3)nnn2c2ccccc12 | -141
COc1ccc(-c2cc3ncnc(Cl)c3s2)cc1 | -69
Cc1ccc(COc2ccc3c(c2)OCO3)cc1 | -114.0
C/C(CC(=O)NC1CCCCC1)=N\NC(=O)c1ccccn1 | -132.3
COc1ccc(-c2ccc(CO)o2)cc1N | -82
CCOCC(=O)Nc1nc2ccc(OCC)cc2s1 | -73
CC1(C)CC(=O)C(N=Nc2ccc(-c3ccccc3)cc2)=C(O)C1 | -84
C/C(=N\NC(=O)c1c(C)nc2ccccn12)c1ccc(O)cc1O | -
COc1ccc(-c2csc(Nc3cc(C)ccn3)n2)cc1OC | -235.6
O=C(Nc1ccc(Cl)cc1Cl)NC1CCCC1 | -74.0
Cc1nn(C(=O)c2cccs2)c(N)c1-c1ccccc1 | -125
Cc1cc2c(C)nc(N/N=C/c3ccc(F)cc3)nc2o1 | -72
NS(=O)(=O)c1ccc(NC(=O)Nc2ccc3c(c2)OCO3)cc1 | -118
Cc1ccc(/C=N/Nc2cccc3cccnc23)c(O)c1 | -271
CC(=O)c1ccc(NC(=O)c2cccc(S(=O)(=O)N3CCN(C)CC3)c2)cc1 | -112
Cc1ccnc(NC(=S)NC(=O)c2cncc(Br)c2)c1 | -81.0
N/C(=N\NC(=O)c1cccs1)c1cc2ccccc2oc1=O | -64
Cc1ccc(OCCSc2nc(N)cc(N)n2)cc1 | -120
Cc1ccc(NC(=S)Nc2ccc3cn[nH]c3c2)cc1 | -83
COc1cccc(/C=N/NC(=O)N/N=C/c2cccc(OC)c2O)c1O | -
N=C(N)c1ccc(OCCCCCOc2ccc(C(=N)N)cc2)cc1 | -
CCN(CC)c1ccc(/C=N/NC(=O)Cc2cccs2)c(O)c1 | -
CC(C)(C)c1ccc(C(=O)NNC(=O)C2CCCCC2)cc1 | -64
O=C(Nc1ccc(F)cc1F)c1cc2ccccc2oc1=O | -155.9
SMILES | aSyn UTR act
Cc1ccc(C(=O)Nc2nc3ccccc3n2CCN2CCCC2)cc1 | -76
COc1cc(Cl)ccc1OCc1cc(C(=O)NC(C)Cc2cccnc2)no1 (stereo not drawn) | -96.5
Cc1nn2c(nc(N3CCCCC3)c3ccccc32)c1C=O | -
CC1CCC/C(=N\Nc2ccc(Cl)c(C(=O)O)c2)C1 (stereo not drawn) | -98
COc1ccccc1N1C(=O)C(Cl)=C(Nc2ccccc2O)C1=O | -127
COCCn1c(C)cc(C(=O)CSc2nnc(C)s2)c1C | -
CC1CCC(NC(=O)c2ccc(NC(=O)CC3SC(N4CCCC4)=NC3=O)cc2)CC1 (stereo not drawn) | -129.4
O=c1oc2ccccc2cc1-c1nc2c(s1)CCc1ccccc1-2 | -81
Cc1cccnc1NC(=O)COc1ccc2c(c1)CCC2 | -94.1
CCC(=O)Nc1ccc(NC(=O)c2cccc(OC)c2)nc1 | -171.5
CCCCC(=O)Nc1ccc(NC(=S)NC(=O)c2cccs2)cc1OC | -107
CC(=O)Nc1cc(-c2ccc(F)cc2)[nH]n1 | -76.9
C=CCc1ccc(OC(=O)NC2CCCCC2)c(OC)c1 | -106.2
CCn1nnc(NC(=O)c2ccc(-c3ccc(Cl)cc3)o2)n1 | -63.9
Cc1ccccc1OCc1nc(-c2ccccc2)no1 | -178
Cc1cc(C(=O)N/N=C/c2ccccc2Br)no1 | -68
